Source: PubChem
Rows were chosen to be rich in hits. Some 2.4% of all compounds tested hit in one or more screens of this group.
Cruzain inh noDet = qHTS Assay for Promiscuous and Specific Inhibitors of Cruzain (without detergent) | Potency, µM, usual class: inhibitors | 2.3% of 200,000 active | purified cruzain, Z-FR-AMC fluorescence, no detergent | AID 1476, 2009 | Cruzipain (Trypanosoma cruzi), P25779; also: nearly all actives have a fitted effect of over 40% in size
Target sequence (P25779 123-467 limits assumed): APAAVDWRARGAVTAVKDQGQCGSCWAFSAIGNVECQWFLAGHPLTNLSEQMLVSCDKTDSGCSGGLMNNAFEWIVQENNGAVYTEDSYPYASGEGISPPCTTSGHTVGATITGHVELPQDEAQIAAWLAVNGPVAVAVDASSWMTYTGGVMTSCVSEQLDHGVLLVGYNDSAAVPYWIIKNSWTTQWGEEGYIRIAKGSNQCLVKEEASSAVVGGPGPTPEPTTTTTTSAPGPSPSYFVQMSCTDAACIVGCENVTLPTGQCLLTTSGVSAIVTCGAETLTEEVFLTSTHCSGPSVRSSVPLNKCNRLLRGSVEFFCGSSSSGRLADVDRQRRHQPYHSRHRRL
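Detergent-free condition (0.00005% Triton X-100) in acetate buffer pH 5.5 with DTT. 1.5 nM enzyme and compound were pre-mixed 15 min, then 2 uM Z-FR-AMC substrate added; reaction progress from fluorescence change between first and third reads (60 s).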
Cruzain Triton = qHTS Assay for Promiscuous and Specific Inhibitors of Cruzain (with detergent). Potency, µM, hits mostly inhibitors. Cruzipain (Trypanosoma cruzi), P25779. purified cruzain, Z-FR-AMC fluorescence, 0.01% Triton. 0.43% of 200,000 active; also: nearly all actives have a fitted effect of over 40% in size
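Compounds were screened in titration against cruzain (1.5 nM) with 0.01% Triton X-100 to counter colloidal aggregation. Activity was the AMC fluorescence increase over 60 s after adding 2 uM Z-FR-AMC at pH 5.5.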
A number is an active result; i = inactive; ? = inconclusive. Calls follow the shape of the dose curve; as a rule, active = well fitted curve in the direction sought with a large enough effect; inconclusive = small, poorly fitted or top-dose-only effect, or another doubt; inactive = no such curve, though single readings can be large; an effect the other way counts as inactive or inconclusive.

SMILES	Cruzain inh noDet	Cruzain Triton
COc1ccc(CCN2C(=O)CN(C3CCC(C)CC3)C(=O)C2c2ccc(OC(C)C)c(OC)c2)cc1OC (configuration not stated)	?	i
O=C(Nc1nc2c(s1)CCCC2)c1cccnc1	i	i
CCOc1ccc2nc(N/C(N)=N/C(=S)Nc3cccc(C)c3)nc(C)c2c1	32µM	i
Cc1cc(NC(=O)CSc2nc(-c3ccco3)cc(C(F)(F)F)n2)no1	20µM	i
O=C(Nc1ccc(Cl)cc1Cl)c1ccc(-c2ccccc2)cc1	25.1µM	i
Cn1nc(-c2ccccc2)c(CSc2ccccc2Cl)c1Cl	i	i
c1ccc(CNc2oc(-c3ccccc3)nc2-c2cccc3ccccc23)cc1	16µM	i
Cn1c(=O)c(=O)n(C)c2cc(S(=O)(=O)N3CCN(c4ccccc4)CC3)ccc21	i	i
CC(C)C[C@@H]1NC(=O)[C@H](C(C)C)NC(=O)c2cc([N+](=O)[O-])cc(I)c2NCC[C@@H](C(N)=O)NC1=O	i	14µM
O=C(c1ccc2c(c1)OCO2)[C@@H]1[C@@H]2C(=O)N(C3CCCCC3)C(=O)[C@@H]2C2c3ccccc3C=CN21 (some centres not stated)	20µM	i
Cc1cc(C)c(-c2csc(NC(=O)COC(=O)c3ccc4c(c3)OCO4)n2)c(C)c1	?	i
COc1ccc(C(=O)Nc2oc(-c3ccccc3)c(-c3ccccc3)c2C#N)cc1OC	i	i
CCOC(=O)c1c(C)[nH]c(C)c1S(=O)(=O)NCC(=O)Nc1ccc(C)c(N(C)C)c1	i	i
CCOC(=O)c1ccccc1NC(=O)CSc1nnc(CC)n2c1cc1occc12	i	i
Cc1nn(S(=O)(=O)c2ccc(Br)cc2)c(C)c1S(=O)(=O)N1CCCCCC1	i	i
O=Nc1ccc(Nc2ccccc2)cc1	7.9µM	7.1µM
CCOc1ccc2c(C)nc(NC3=NC(C)(C)C=C(C)N3)nc2c1	16µM	16µM
O=C(NCc1nc2ncc(Br)cc2[nH]1)c1ccccc1	i	i
O=C(Nc1cc(Cl)cc(Cl)c1)c1ccc(F)c(S(=O)(=O)N2CCc3ccccc32)c1	16µM	i
COc1cccc(C(=O)NC2=NC(c3ccccc3F)CC(=O)N2)c1 (configuration not stated)	i	i
COCCN1C(=O)C(CC(=O)Nc2ccc(C(=O)O)cc2)SC1=Nc1ccccc1 (configuration not stated)	i	i
COC(=O)c1ccccc1NC(=O)C1=C(C)C(=O)OC12CCC(C)CC2 (configuration not stated)	i	i
COCCN1C=C(C(=O)OC)C(c2cc(Br)c(OC)c(OC)c2)C(C(=O)OC)=C1	?	22µM
CC(OC(=O)c1c2c(nc3ccccc13)/C(=C\c1ccc3c(c1)OCO3)CCC2)C(=O)Nc1ccc(S(N)(=O)=O)cc1 (configuration not stated)	16µM	i
CCOc1ccc(C(=O)NCc2nnnn2-c2ccc(C)c(C)c2)cc1OCC	i	i
SMILES	Cruzain inh noDet	Cruzain Triton
CCCN(c1c(C)n(C)n(-c2ccccc2)c1=O)S(=O)(=O)c1ccc(C)cc1	i	i
O=C(Nc1ccccc1)c1ccc(NCC2CCCO2)c([N+](=O)[O-])c1 (configuration not stated)	i	i
COc1ccc(/C=N/NC(=O)c2ccc(CN3c4cccc5cccc(c45)S3(=O)=O)cc2)cc1	15.8µM	i
CCc1ccc(NC(=O)Cn2c(=O)n(-c3ccc(Cl)c(Cl)c3)c(=O)c3c(C)c(C)sc32)cc1	i	i
COC(=O)CSc1nnc([C@H](CC(C)C)NC(=O)OC(C)(C)C)o1	i	?
NC(=O)c1c(NC(=O)c2ccc(S(=O)(=O)N3CCOCC3)cc2)sc2c1CCCCC2	?	i
Cc1oc(-c2ccccc2)nc1Cn1c(=O)cc(-c2ccccc2)c2c(C)nn(C)c21	i	i
COCc1cc(=O)[nH]c(Nc2nc(C)c3cc(OC)ccc3n2)n1	i	i
O=C(CSc1nc2ccccc2nc1Cc1ccccc1)N1CCCc2ccccc21	i	i
Cc1ccc2nc(SCc3nc(-c4ccc(Cl)cc4)no3)[nH]c2c1	i	i
CC1CCN(C(=O)N2c3ccccc3Sc3ccccc32)CC1	i	i
O=c1[nH]c2cc(Br)cnc2nc1/C=C(\O)c1ccc(F)cc1	25µM	i
Cc1cccc(CS(=O)(=O)c2nnc([C@H](Cc3ccccc3)NC(=O)OC(C)(C)C)o2)c1	16µM	16µM
CC(C)c1ccc(-c2c(C#N)c(N)nc(SCC(=O)N3CCCCCC3)c2C#N)cc1	i	i
CC1CCc2sc(C(=O)Nc3nnc(SCc4ccc(F)cc4)s3)cc2C1 (configuration not stated)	10µM	i
CC1=C(C)CS(=O)N(c2ccc(S(N)(=O)=O)cc2)C1 (configuration not stated)	15.8µM	15.8µM
CNc1oc(C)nc1S(=O)(=O)c1ccc(C)cc1	i	i
O=C(Cn1cnc2nc3c(cc2c1=O)CCCC3)Nc1ccc(F)cc1Cl	i	i
COc1ccccc1NC(=O)c1oc2ccccc2c1NC(=O)c1cccc(OC)c1OC	i	i
COc1ccc(NC(=O)c2ccc3c(=O)n4nc(Nc5cc(C)ccc5C)sc4nc3c2)cc1	i	i
c1ccc(Nc2ccc(Nc3ccccc3)cc2)cc1	i	i
CCCN(Cc1cc2cc(C)ccc2[nH]c1=O)C(=O)c1cccc(Cl)c1	i	i
Cc1ccc(S(=O)(=O)c2c(COC(=O)c3ccccc3Cl)c(-c3ccccc3)nn2C)cc1	20µM	i
O=C(COC(=O)CNC(=O)c1cccc(F)c1)NCCC1=CCCCC1	13µM	16µM
Cn1c(NCCCO)nc2c1c(=O)n(Cc1cccc(F)c1)c(=O)n2C	i	i
SMILES	Cruzain inh noDet	Cruzain Triton
CCc1ccc(S(=O)(=O)c2cn(C)c3ccc(C)cc3c2=O)cc1	i	i
CC(/C=C/c1ccc(N(C)C)cc1)=N/N=C1/NC(=O)CC(C(=O)Nc2ccc(Cl)cc2)S1 (configuration not stated)	?	i
O=C(c1cnn(-c2cccc(F)c2)c1-n1cccc1)N1CCN(c2ccccc2F)CC1	i	i
CCCCOc1ccc(S(=O)(=O)Nc2ccc(-c3ccc(N4CCCCC4)nn3)cc2)cc1	31.6µM	i
CCC(Oc1ccccc1)C(=O)Nc1ccc(S(=O)(=O)Nc2cnc3ccccc3n2)cc1 (configuration not stated)	?	i
CCc1nc2ccc(C(=O)NCCc3ccc(SC)cc3)cc2nc1CC	i	i
CC(=O)[C@]1(O)CC[C@@H]2[C@H]3C[C@@H](C)C4=CC(=O)CC[C@@]4(C)C3[C@@H](O)C[C@]21C (some centres not stated)	i	i
Cc1ccc(O)c(C(=O)c2cc(C(=O)NCc3ccccc3)c(=O)n(Cc3ccccc3)c2)c1	?	i
COC(=O)c1ccc(CSc2nnc(NC(=O)c3cc4c(s3)CCCC4)s2)cc1	6.3µM	i
Cc1cccc(Nc2nc(NCC3CCCO3)nc(N)c2[N+](=O)[O-])c1 (configuration not stated)	i	i
